# Assay outcomes: PubChem BioAssay, several laboratories
# HDAC3 inhib: inhibitors of human histone deacetylase 3; inhibition, % at 8.3 µM; recombinant HDAC3, fluorogenic peptide/trypsin coupled, fluorescence; O15379; AID 2718; hit rate 0.15% among 320,000; in the data active means inhibition above about 26%, passing the limit was not always enough; inconclusive means no clear call, values can overlap the other calls
# Target sequence (O15379 whole entry, looked up): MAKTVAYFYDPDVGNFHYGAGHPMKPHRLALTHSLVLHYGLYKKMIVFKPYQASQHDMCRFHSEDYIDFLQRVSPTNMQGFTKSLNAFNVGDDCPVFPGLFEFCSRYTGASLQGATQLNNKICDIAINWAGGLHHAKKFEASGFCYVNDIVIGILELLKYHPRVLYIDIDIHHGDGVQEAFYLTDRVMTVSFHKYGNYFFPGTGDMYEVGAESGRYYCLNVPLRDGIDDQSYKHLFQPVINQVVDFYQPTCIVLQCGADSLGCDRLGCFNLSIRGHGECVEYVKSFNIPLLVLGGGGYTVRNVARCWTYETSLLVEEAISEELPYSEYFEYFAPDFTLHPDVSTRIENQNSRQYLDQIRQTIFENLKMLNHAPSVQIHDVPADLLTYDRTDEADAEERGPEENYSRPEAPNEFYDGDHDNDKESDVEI
# LANA-H2A inh: blocks KSHV LANA binding to histone H2A/H2B; Q9QR71; cell-free LANA-H2A/H2B peptide, fluorescence polarization; inhibition, % (test concentration not listed); hit rate 0.6% among 320,000; AID 2629; in the data active means inhibition mostly above about 10%, no sharp cut-off; inactive means mostly below about 6.7%
# CTSL1 counter: cathepsin L1 inhibition, PFM18AAP counter-screen | AID 1906 | recombinant F. hepatica cathepsin L1, Z-Leu-Arg-MCA fluorescence | hit rate 0.49% among 300,000 | inhibition, % at 5.96 µM;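 active means inhibition above the mean of all tested compounds plus 3 SD, set per screening campaign, cut at about 17% in these data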;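 further: 0% = plate median of test compound wells and 100% = 1 µM Z-Phe-Ala-diazomethylketone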
# m5-HT2A agonist: agonists of mouse serotonin 5-HT2A receptor (HTR2A); P35363; CHO-K1 mHTR2A beta-arrestin complementation, luminescence; percent of 30 µM serotonin response; activation, % at 7.6 µM; hit rate 0.66% among 360,000;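 active means activation above a run cutoff, the mean activation of all tested compounds plus 3 SD, cut at about 14% in these data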;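 further: 0% = plate median of compound wells and 100% = 30 µM serotonin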
# MOR ag counter: activates human mu opioid receptor in HTR2A counterscreen. shares compounds with m5-HT2A agonist. U2OS OPRM1 beta-arrestin PathHunter, luminescence; DMSO 0%, DAMGO 9.3 µM 100%. activation, % at 9.3 µM. hit rate 5.3% among 2,300. AID 624380;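 active means mean activation above the mean of DMSO-only wells plus 3 SD, cut at about 0.5% in these data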
# m5-HT2A ag conf: confirmation of mouse HTR2A serotonin receptor agonists | hit rate 19% among 2,300 | activation, % at 7.6 µM | shares compounds with m5-HT2A agonist | CHO-K1 PathHunter beta-arrestin recruitment, luminescence; DMSO 0%, 30 µM serotonin 100% | AID 624381;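 active means mean activation across triplicates above the hit threshold derived in the original primary screen, cut at about 15% in these data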
# * marks the source's active call; other numbers are inactive results; ? = inconclusive; / = no result given. Sampled rows, rich in hits. Any-hit rate of the full collection: about 1.7%.
SMILES,HDAC3 inhib,LANA-H2A inh,CTSL1 counter,m5-HT2A agonist,MOR ag counter,m5-HT2A ag conf
Cc1ccc(NC(=O)CC2CCCC2)c(Br)c1,3,6,-6,3,/,/
O=[N+]([O-])c1cc(-c2nnc(Nc3ccccc3)c3ccccc23)ccc1N1CCOCC1,-1,-2,1,11,/,/
Nc1c(Cl)cc(-c2cn(CCC(=O)O)c(-c3ccncc3)n2)cc1Cl,-6,-2,-2,2,/,/
COc1cc(/C=C2/S/C(=N/S(=O)(=O)c3ccccc3)NC2=O)c([N+](=O)[O-])cc1OC,15,0,6,18*,-1,-5
Cc1cccc(NC(=O)c2cc3c(=O)n4ccccc4nc3n(CC(C)C)c2=N)c1,-6,0,-3,15*,0,2
CCOC(=O)C(C(=O)Nc1cccc(C)n1)C1CCCCC1 (configuration not stated),0,1,-8,14*,0,-4
CS(=O)(=O)N1CCN(C(=O)c2cc(-c3cccs3)nc3ccccc23)CC1,-51,0,4,4,/,/
COc1ccc(CCN2CC(C(=O)Nc3ccc(S(C)(=O)=O)cc3)CC2=O)cc1OC (configuration not stated),6,-5,-1,7,/,/
CC1=CC=CN2CC(O)CN=C12 (configuration not stated),-24,2,2,28*,-1,-3
O=C(c1cc(-c2ccco2)on1)N1CCN(c2ccccc2)CC1,-4,-1,0,30*,0,-1
COc1cccc(NC(=O)C2CCC(CNS(=O)(=O)c3ccc4c(c3)CC(C)N4C(C)=O)CC2)c1 (configuration not stated),5,3,2,-2,/,/
Cc1cc(NN)nc(NS(=O)(=O)c2ccc(Cl)cc2)n1,/,3,0,16*,0,7
Cc1[nH]c2ccccc2c1C(=O)C(=O)NCCc1c[nH]c2ccccc12,5,2,-3,15*,0,-4
C[C@@H]1CN([C@@H](C)CO)C(=O)c2cccc(NC(=O)Nc3ccc4c(c3)OCO4)c2O[C@H]1CN(C)S(=O)(=O)c1cn(C)cn1,-1,1,/,4,/,/
CC(C)c1ccc(NC(=O)COc2ccc(S(=O)(=O)N3CCOCC3)cc2)cc1,-4,-3,1,-5,/,/
OC(COc1ccc2cc(Br)ccc2c1)CN1CCCC1 (configuration not stated),4,4,1,-6,/,/
COC(=O)c1ccc(OC)c(CN2CCCN(Cc3ccc(F)cc3)S2(=O)=O)c1,3,-1,-3,2,/,/
CCN(C(=O)CSc1ccc2ccccc2c1)C1CCS(=O)(=O)C1 (configuration not stated),3,-1,-1,16*,-1,0
CC(C)(C)C(=O)n1nc(-c2ccccc2)oc1=O,0,0,0,16*,-1,-4
CCn1cc(CN2CCN(Cc3ccsc3)C(CCO)C2)cn1 (configuration not stated),-10,-1,-1,15*,0,5
CC(=O)Nc1ccc(S(=O)(=O)N(C)CC(=O)NNc2c(F)c(F)cc(F)c2F)cc1,-2,-6,/,-5,/,/
CCCn1c(N2CCN(Cc3ccc(Cl)cc3)CC2)nc2ccccc21,9,1,2,22*,0,13
Cc1cc(Cl)c(OCCCNCc2ccccc2)c(Br)c1,4,-1,0,20*,0,10
N/C(=N\OC(=O)c1ccncc1)c1cccc([N+](=O)[O-])c1,0,1,-4,-1,/,/
COc1ccc2[nH]cc(CCNC(=O)C3CCCCC3)c2c1,1,12*,-9,15*,-1,9
SMILES,HDAC3 inhib,LANA-H2A inh,CTSL1 counter,m5-HT2A agonist,MOR ag counter,m5-HT2A ag conf
O=S1(=O)CCC(NC(=S)N2CCCCC2)C1 (configuration not stated),2,-1,0,17*,-1,-3
COc1cccc(CN2C(=O)C(C)N(C(=O)c3ccccc3)c3ccccc32)c1 (configuration not stated),3,-1,1,3,/,/
CCn1c(CNC(=O)Cc2ccc(OC)cc2)nnc1SCC(=O)c1ccccc1,/,/,/,-1,/,/
COc1ccc(CN(C)C(=O)CNC(=O)CNC(=O)c2ccc(Cl)cc2Cl)cc1F,4,1,-5,3,/,/
COc1ccc(-c2noc(CN(C(=O)c3ccc4c(c3)OCO4)C(C)C)n2)cc1OC,/,/,0,16*,-1,-3
O=C(Nc1ccccc1)Nc1nnc(SCc2ccc(Cl)cc2)s1,7,4,3,17*,0,-1
OCCN1CCN(c2ncnc3scc(-c4ccc(F)cc4)c23)CC1,5,0,/,16*,0,5
